About 83,000 compounds went through this panel and 20% of them were active in at least one assay; those are over-represented in the sample as a whole.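 Interpretation: 100, growth as untreated; towards 0, rising growth inhibition; 0, no net growth; 0 to -100, cell death. Compounds scoring below 10 were considered active.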 Unmarked numbers belong to inactive results. Calls of active or inactive are those of the source.
Assays:
Experiment in all cases: NCI-60 one-dose screen, 48 h (100 = growth as untreated, 0 = no growth, -100 = all killed)
Conditions in all cases: 10 µM unless noted
NCI-H23 lung = test system: NCI-H23 lung
NCI-H226 lung = test system: NCI-H226 lung
NCI-H322M lung = test system: NCI-H322M lung
HOP-62 NSCLC = test system: HOP-62 NSCLC
NCI-H460 lung = test system: NCI-H460 lung
HOP-92 NSCLC = test system: HOP-92 NSCLC
NCI-H522 lung = test system: NCI-H522 lung
A549/ATCC NSCLC = test system: A549/ATCC NSCLC
786-0 renal = test system: 786-0 renal
COLO 205 colon = test system: COLO 205 colon

SMILES	growth (NCI-H23 lung)	growth (NCI-H226 lung)	growth (NCI-H322M lung)	growth (HOP-62 NSCLC)	growth (NCI-H460 lung)	growth (HOP-92 NSCLC)	growth (NCI-H522 lung)	growth (A549/ATCC NSCLC)	growth (786-0 renal)	growth (COLO 205 colon)
CN1CCN(C(=O)[C@]2(C)CC[C@]3(C)CC[C@]4(C)C(=CC(=O)[C@@H]5[C@@]6(C)CCC(=O)NC(C)(C)[C@@H]6CC[C@]54C)[C@@H]3C2)CC1	100%	91.8%	107%	89.2%	102%	64.7%	90.6%	94.4%	93.5%	110%
COc1ccc(Cn2nc(-c3ccccc3)c3c2CCc2cnoc2-3)cc1	60.3%	105%	101%	83.5%	80.5%	61.1%	70.3%	69.4%	79.4%	88.6%
CN1C(=O)N(C)C2NC(N/N=C/c3ccccc3)=NC21 (stereo not given)	100%	95%	94.5%	94.5%	103%	102%	104%	100%	104%	106%
CCCC/C(=N\N=C(N)N)c1ccc(F)cc1	34.9%	31.6%	61.5%	27.9%	16.2%	31.4%	10.2%	31.8%	26.8%	8.47% (active)
C#CCNC(=O)[C@H](Cc1ccccc1)NC(=O)[C@]12CC[C@@H](C(=C)C)[C@@H]1[C@H]1CC[C@@H]3[C@@]4(C)Cc5c([nH]c6ccccc56)C(C)(C)[C@@H]4CC[C@@]3(C)[C@]1(C)CC2	94.9%	90.2%	93.9%	95.2%	104%	69.7%	87.9%	84.7%	87.8%	97.8%
N#Cc1c(NC(=O)c2cccc(Br)c2)sc2c1CCCC2	91%	89.8%	79.1%	83.3%	75.3%	86.2%	75.9%	75.2%	82.6%	94.2%
O=C(/C=C/c1ccc[nH]1)c1ccc(-n2ccc(C(F)(F)F)n2)cc1	90.1%	91.5%	72.4%	104%	99.1%	96.3%	-6.16% (active)	50.6%	45.4%	122%
COc1ccc(-c2nn(Cc3ccccc3)c3c2-c2oncc2CC3)cc1OC	105%	131%	112%	120%	95.6%	49.4%	98.9%	96.8%	97.8%	136%
O=C(N/N=C/c1ccncc1)c1ccccc1Nc1cccc(C(F)(F)F)c1	95.5%	66.3%	88.5%	97.6%	103%	47.3%	82%	55.6%	86.7%	107%
COc1cc(OC)c(/C=C/C(=O)c2ccc(Nc3ncnc4ccccc34)cc2)c(OC)c1	17%	-17.3% (active)	11.5%	-54.5% (active)	-23.1% (active)	-16.4% (active)	-51.4% (active)	12.2%	-13.2% (active)	6.02% (active)
COc1ccc(C2=NN(C(C)=O)C(c3cn(Cc4ccc(Cl)cc4)c4ccccc34)C2)cc1 (stereo not given)	73.3%	67.6%	83.1%	85.7%	86.9%	61.2%	69.5%	64.6%	89.4%	115%
BrC(Br)(Br)c1cnc2ccccc2n1	64.2%	21.3%	74.9%	60%	8.61% (active)	7.52% (active)	-61.3% (active)	34.6%	67.7%	-86.4% (active)
COc1ccc(/C=C2\COc3ccc(-c4ccccc4)cc3C2=O)cc1O	50.5%	96.2%	66.7%	-41.9% (active)	16.7%	-1.71% (active)	17.8%	62%	-21.8% (active)	63.9%
COc1cc2nc(-c3ccc(C(F)(F)F)cc3)cc(OCCN3CCCC3)c2cc1OC	80.9%	82.7%	88.9%	83.6%	68.1%	60.7%	95.7%	93.5%	76.4%	77.9%
CCc1c(Nc2ccc(C)cc2)[nH]c(N)nc1=S	97%	95.3%	106%	98.1%	106%	108%	96.9%	101%	104%	109%
Cn1c(COC(=O)NCCn2ccnc2)nc2c(N3CCOCC3)nc(-c3ccccc3)nc21	-74.8% (active)	-53.8% (active)	33.4%	-40.4% (active)	-72.1% (active)	-75.2% (active)	-54.7% (active)	-36.2% (active)	-89.7% (active)	-57.3% (active)
COc1ccc(Nc2nc(N)nc3c2CCc2occc2-3)cc1	92.4%	97.1%	95.3%	98.4%	108%	99.6%	76.9%	103%	95.5%	116%
CCN(CC)CCCC(Nc1c2ccc(Cl)cc2nc2ccc(OC)cc12)c1ccc(Cl)cc1 (stereo not given)	62.1%	37%	-17.1% (active)	25.4%	-69.2% (active)	7.29% (active)	-68.7% (active)	-42.5% (active)	-84% (active)	-73.8% (active)
CC(=O)OCCCCCNc1ccccc1	101%	104%	106%	102%	118%	109%	95.1%	101%	101%	107%
Cc1ccc(C2CC(c3cccc(Nc4ccncc4)c3)=NN2c2ccc(Cl)cc2)cc1 (stereo not given)	-83.2% (active)	-38.8% (active)	-99.7% (active)	-65.9% (active)	-76.1% (active)	-90.3% (active)	-71.2% (active)	-34.5% (active)	-88.4% (active)	-66.3% (active)
CN1CCCC1=Nc1ccccc1	93.7%	104%	99.2%	103%	111%	89%	83.2%	97.9%	115%	110%
CC(=O)c1c(-c2ccc(OC(F)(F)F)cc2)nc2ccccn12	95.4%	91%	90.4%	88.9%	103%	91%	51.5%	62.8%	99%	95.8%
NC(=O)c1ncn(C2OC(CO)C(O)C2O)n1 (stereo not given)	89%	87.6%	86.5%	71.8%	104%	79%	79.6%	96.3%	91.6%	94.4%
COc1cc(C2CC(c3cccc(Nc4ccncc4)c3)=NN2C(C)=O)cc(OC)c1OC (stereo not given)	104%	96.8%	102%	91.1%	103%	70.1%	77.9%	98.5%	88%	95%
COc1ccccc1C(C[N+](=O)[O-])c1c(-c2ccccc2)[nH]c2cc(C)ccc12 (stereo not given)	68.4%	53.1%	90.4%	71.9%	85.2%	64.4%	27.8%	61.8%	86.8%	78.4%
CC(=O)N1c2ccccc2NC2=C(C(=O)N(C)C2(C)C)C1C (stereo not given)	50.2%	91.1%	73.4%	61.6%	21.9%	37.5%	18.6%	80.3%	80.1%	14.2%
CN(C)c1ccc(-c2c(C#N)c(N)n3nc(N)c(C#N)c3c2C#N)cc1	96.9%	86%	82%	57.8%	70.1%	60.1%	82.7%	73.6%	93.1%	75.4%
